Measurements reported in PubChem BioAssay AID1159580 (chemical genetic matrix, 2015).
The campaign covered roughly 5,500 compounds. About 2,000 (36%) were called active. Another 18% or so got no clear call; they are omitted. Rule as the data show it: active = normalized growth mostly below about 0.91 (no sharp cut-off); inconclusive = no clear call, values can overlap the other calls; inactive = mostly above about 0.92. Some of the results follow.

Test: chemical genetic growth profiling, strain panel (AID 1159580);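 also: tested at 20 µM; growth read once vehicle control cultures reached saturation at 30 °C; 1 = growth at the plate median or of vehicle wells; lower values mean less growth of the strain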
Conditions: growth OD

Measured: normalized growth

CC1=C2[C@](C)(C=CC1=O)C[C@H](O)[C@H]1[C@H](C)C(=O)O[C@]21C
inactive: S. cerevisiae deletion strains, locus YAL013W, strain DEP1, hits give low values 1.01 | S. cerevisiae deletion strains, locus YBR021W, strain FUR4, hits give low values 1 | S. cerevisiae deletion strains, locus YBR229C, strain ROT2, hits give low values 1.01 | S. cerevisiae deletion strains, locus YCL029C, strain bik1, hits give low values 1.03 | S. cerevisiae deletion strains, locus YDL035C, strain GPR1, hits give low values 1.02 | S. cerevisiae deletion strains, locus YDL074C, strain BRE1, hits give low values 1.01 | S. cerevisiae deletion strains, locus YDL101C, strain DUN1, hits give low values 1.02 | S. cerevisiae deletion strains, locus YDL134C, strain PPH21, hits give low values 1.01 | S. cerevisiae deletion strains, locus YDL185W, strain tfp1, hits give low values 1.03 | S. cerevisiae deletion strains, locus YDL192W, strain arf1, hits give low values 1.04 | S. cerevisiae deletion strains, locus YDR101C, strain arx1, hits give low values 1.01 | S. cerevisiae deletion strains, locus YDR150W, strain NUM1, hits give low values 1.01 | S. cerevisiae deletion strains, locus YDR162C, strain NBP2, hits give low values 1.03 | S. cerevisiae deletion strains, locus YDR318W, strain mcm21, hits give low values 1.03 | S. cerevisiae deletion strains, locus YDR388W, hits give low values 1.02 | S. cerevisiae deletion strains, locus YDR502C, strain sam2, hits give low values 1.03 | S. cerevisiae deletion strains, locus YEL061C, strain CIN8, hits give low values 1.01 | S. cerevisiae deletion strains, locus YER110C, hits give low values 1.03 | S. cerevisiae deletion strains, locus YER155C, strain BEM2, hits give low values 1.01 | S. cerevisiae deletion strains, locus YER167W, strain BCK2, hits give low values 1.02 | S. cerevisiae deletion strains, locus YGL078C, strain dbp3, hits give low values 1.04 | S. cerevisiae deletion strains, locus YGL086W, strain mad1, hits give low values 1.02 | S. cerevisiae deletion strains, locus YGL248W, strain PDE1, hits give low values 1.01 | S. cerevisiae deletion strains, locus YGR078C, strain PAC10, hits give low values 1.01 | S. cerevisiae deletion strains, locus YGR135W, strain pre9, hits give low values 1.01 | S. cerevisiae deletion strains, locus YGR229C, strain SMI1, hits give low values 1.01 | S. cerevisiae deletion strains, locus YGR252W, strain gcn5, hits give low values 1.07 | S. cerevisiae deletion strains, locus YHR030C, strain SLT2, hits give low values 1.01 | S. cerevisiae deletion strains, locus YHR079C, strain IRE1 (second series), hits give low values 1.03 | S. cerevisiae deletion strains, locus YHR094C, strain hxt1, hits give low values 1.03 | S. cerevisiae deletion strains, locus YHR129C, strain ARP1, hits give low values 1.01 | S. cerevisiae deletion strains, locus YHR200W, strain rpn10, hits give low values 1.03 | S. cerevisiae deletion strains, locus YIL066C, strain RNR3, hits give low values 1.03 | S. cerevisiae deletion strains, locus YIL073C, strain SPO22, hits give low values 1.1 | S. cerevisiae deletion strains, locus YIL125W, strain kgd1, hits give low values 1.03 | S. cerevisiae deletion strains, locus YIR030C, strain dcg1, hits give low values 1.02 | S. cerevisiae deletion strains, locus YJL095W, strain BCK1, hits give low values 1.01 | S. cerevisiae deletion strains, locus YJL134W, strain LCB3, hits give low values 1 | S. cerevisiae deletion strains, locus YJL168C, strain set2, hits give low values 1.03 | S. cerevisiae deletion strains, locus YJL187C, strain SWE1 (second series), hits give low values 1.01 | S. cerevisiae deletion strains, locus YJR043C, strain POL32, hits give low values 1.02 | S. cerevisiae deletion strains, locus YJR075W, strain HOC1, hits give low values 1.02 | S. cerevisiae deletion strains, locus YKL009W, strain mrt4, hits give low values 1.04 | S. cerevisiae deletion strains, locus YKL068W, hits give low values 1.04 | S. cerevisiae deletion strains, locus YKL085W, strain MDH1 (second series), hits give low values 1.02 | S. cerevisiae deletion strains, locus YKL085W, strain MDH1, hits give low values 1.02 | S. cerevisiae deletion strains, locus YKL190W, strain CNB1, hits give low values 1.01 | S. cerevisiae deletion strains, locus YKR001C, strain vps1, hits give low values 1.03 | S. cerevisiae deletion strains, locus YLR039C, strain RIC1, hits give low values 1.07 | S. cerevisiae deletion strains, locus YLR058C, strain SHM2, hits give low values 1.02 | S. cerevisiae deletion strains, locus YLR102C, strain apc9, hits give low values 1.02 | S. cerevisiae deletion strains, locus YLR262C, strain YPT6, hits give low values 1.05 | S. cerevisiae deletion strains, locus YLR268W, strain sec22, hits give low values 1.02 | S. cerevisiae deletion strains, locus YLR330W, strain CHS5, hits give low values 1.01 | S. cerevisiae deletion strains, locus YLR342W, strain FKS1 (second series), hits give low values 1.02 | S. cerevisiae deletion strains, locus YLR371W, strain rom2, hits give low values 1.03 | S. cerevisiae deletion strains, locus YLR418C, strain cdc73, hits give low values 1.04 | S. cerevisiae deletion strains, locus YML016C, strain PPZ1, hits give low values 1.01 | S. cerevisiae deletion strains, locus YML032C, strain rad52, hits give low values 1.05 | S. cerevisiae deletion strains, locus YML124C, strain tub3, hits give low values 1.03 | S. cerevisiae deletion strains, locus YMR078C, strain ctf18, hits give low values 1.04 | S. cerevisiae deletion strains, locus YMR223W, strain ubp8, hits give low values 1.04 | S. cerevisiae deletion strains, locus YMR263W, strain SAP30, hits give low values 1 | S. cerevisiae deletion strains, locus YMR307W, strain GAS1, hits give low values 1.08 | S. cerevisiae deletion strains, locus YNL067W, strain RPL9B, hits give low values 1.01 | S. cerevisiae deletion strains, locus YNL128W, strain TEP1, hits give low values 1.02 | S. cerevisiae deletion strains, locus YNL153C, strain GIM3, hits give low values 0.999 | S. cerevisiae deletion strains, locus YNL233W, strain BNI4, hits give low values 1.01 | S. cerevisiae deletion strains, locus YNL250W, strain rad50, hits give low values 1.06 | S. cerevisiae deletion strains, locus YNL271C, strain bni1, hits give low values 1.03 | S. cerevisiae deletion strains, locus YNL298W, strain CLA4, hits give low values 1.03 | S. cerevisiae deletion strains, locus YNL307C, strain MCK1, hits give low values 1.04 | S. cerevisiae deletion strains, locus YNL322C, strain KRE1, hits give low values 1.02 | S. cerevisiae deletion strains, locus YNR052C, strain pop2, hits give low values 1.04 | S. cerevisiae deletion strains, locus YOL006C, strain TOP1, hits give low values 1.03 | S. cerevisiae deletion strains, locus YOL012C, strain htz1 0.937 | S. cerevisiae deletion strains, locus YOL147C, strain pex11, hits give low values 1.03 | S. cerevisiae deletion strains, locus YOR061W, strain CKA2, hits give low values 1.01 | S. cerevisiae deletion strains, locus YOR069W, strain VPS5, hits give low values 1 | S. cerevisiae deletion strains, locus YOR136W, strain idh2, hits give low values 1.03 | S. cerevisiae deletion strains, locus YOR144C, strain elg1, hits give low values 1.02 | S. cerevisiae deletion strains, locus YOR184W, strain ser1, hits give low values 1.04 | S. cerevisiae deletion strains, locus YOR316C, strain cot1, hits give low values 1.02 | S. cerevisiae deletion strains, locus YPL055C, strain LGE1, hits give low values 1.03 | S. cerevisiae deletion strains, locus YPL241C, strain CIN2, hits give low values 1.01 | S. cerevisiae deletion strains, locus YPR119W, strain clb2, hits give low values 1.03 | S. cerevisiae deletion strains, locus YPR141C, strain kar3, hits give low values 1.04 | S. cerevisiae deletion strains, locus YPR163C, strain tif3, hits give low values 1.02 | S. cerevisiae deletion strains, locus YPR167C, strain met16, hits give low values 1.02 | S. cerevisiae deletion strains, strain wtn01, hits give low values 1 | S. cerevisiae strains, strain wild type, hits give low values 1.02
